14 compounds from PubChem BioAssay can be followed below.

Structures are written as SMILES. Calls of active or inactive are those of the source. Unless noted, no rule for the calls is given here.

Test [1] is described as follows: kinase inhibitors against Plasmodium liver-stage infection, cell-based, known kinase inhibitor set, luminescence, hepatoma host viability (AID 624392).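 Also: infected cells incubated roughly two days before readout.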 Particulars: Plasmodium liver stage in hepatoma cells, luciferase luminescence, concentration not given here; liver cell % of control: measured here: host liver cell viability; parasite % of control: stronger effect = lower value.

Test [2] in a line: modulators of glucocorticoid suppression of NF-kB, cell-based, luciferase, IL-1B stimulus, dexamethasone (AID 624486).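 As to percent of negative control (+Dex): 100% = mean signal of vehicle control wells on the plate.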 The conditions noted are these: NF-kB luciferase reporter, IL-1B + dexamethasone, luminescence; percent of negative control (+Dex): actives lie on both sides, concentration not given here; z-score: measured here: IL-1B alone, no Dex. (In general: Reporter assays use an easily measured gene product as a stand-in for the process of interest.)

Test [3] in a line: kinase inhibitors altering Pseudomonas killing of worms, whole organism (AID 651566).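 Also: tested at 14 µM; sign flipped so higher z means a lower ratio.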 The conditions noted are these: C. elegans killed by P. aeruginosa, survival ratio.
Test [4] in a line: activators of macrophage pro-inflammatory response, cell-based, murine, luminescence (AID 652131). Particulars: murine macrophage pro-inflammatory reporter, stronger effect = higher value.
Test [5] deals with Cellular tumor antigen p53 (Homo sapiens) (UniProt P04637). The experiment in a line: kinase inhibitors altering GFP-p53 stability in HPV16-positive cells, imaging, known kinase inhibitor set, EGFP/DsRed ratio (AID 1053116).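 Also: cells exposed to compounds for 24 h at 37 °C before reading.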 The conditions noted are these: stronger effect = higher value; EGFP object count: measured here: GFP-p53 positive objects count.
Test [6] can be described thus: IRF3 reporter activation in THP-1 macrophages, cell-based, PMA-stimulated THP-1, luminescence (AID 1053176). The conditions noted are these: PMA-differentiated THP-1, IRF3 reporter luminescence; stronger effect = higher value.
The nature of test [7]: survival rescue of mitochondrial mutant cells in low glucose, primary screen, MELAS cybrids, Rieske KO mouse fibroblasts, CellTiter-Glo (AID 1508586;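 active = mean z-score across replicates of 1.96 or higher in either the MELAS or the Rieske mutant cell line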;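 also: z relative to plate mean and SD of compound and empty wells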).
[8] abbreviates: MELAS cybrid survival, CellTiter-Glo 48 h, stronger effect = higher value.
The mark [9] stands for this setting: Rieske KO mouse fibroblast survival, CellTiter-Glo 72 h.

Chain of Cellular tumor antigen p53 (Homo sapiens) (P04637 whole entry, looked up): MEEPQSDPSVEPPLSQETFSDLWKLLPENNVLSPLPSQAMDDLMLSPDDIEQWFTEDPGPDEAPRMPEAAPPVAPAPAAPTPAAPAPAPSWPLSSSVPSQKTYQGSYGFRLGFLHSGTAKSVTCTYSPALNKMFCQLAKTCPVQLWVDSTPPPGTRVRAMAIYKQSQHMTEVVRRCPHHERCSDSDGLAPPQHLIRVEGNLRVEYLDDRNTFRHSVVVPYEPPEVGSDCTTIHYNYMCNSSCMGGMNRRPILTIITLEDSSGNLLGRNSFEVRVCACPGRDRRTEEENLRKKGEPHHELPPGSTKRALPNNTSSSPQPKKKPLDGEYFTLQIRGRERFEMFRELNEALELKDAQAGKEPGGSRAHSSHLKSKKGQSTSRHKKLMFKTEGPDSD

For `COc1cc2c(cc1Nc1nc(Nc3ccsc3C(N)=O)c3cc[nH]c3n1)N(C(=O)CN(C)C)CCC2`, the liver cell % of control in test [1] was 54.7%. In addition, the parasite % of control in test [1] is 369% (inactive). Moreover, the percent of negative control (+Dex) in test [2] is 95.5% (inactive). Moreover, the z-score is -0.185 in test [2]; -0.225 (inactive) in test [3]; 2.59 (inactive) in test [4]; 2.79 (active) in test [7] (setting [8]); 10.1 in test [7] (setting [9]). For the same compound, the EGFP object count in test [5] came out at 1.5. Further, the EGFP/DsRed ratio in test [5] is 0.0536 (inactive). Further, in test [6], the fraction signal was -0.007 (inactive).

`Fc1ccc(-c2cc(C3CNNC3c3ccccn3)ccn2)cc1` (centres undefined): the liver cell % of control in test [1] amounted to 162%. In addition, the parasite % of control in test [1] was 60.9% (inactive). Further, the percent of negative control (+Dex) in test [2] is 81% (inactive). For the same compound, the z-score in test [2] is -1.07; in test [3], 0 (inactive); in test [4], -0.015 (inactive); in test [7] (setting [8]), 0.213 (inactive); in test [7] (setting [9]), -0.249. In test [5], the EGFP object count came to 3. In addition, the EGFP/DsRed ratio in test [5] is 0.0511 (inactive). The fraction signal in test [6] is -0.0065 (inactive).

For the compound `Nc1nccc(-c2c(-c3ccc(F)cc3)ncn2CCCN2CCOCC2)n1`, the liver cell % of control in test [1] was 120%. Moreover, the parasite % of control in test [1] is 130% (inactive). Moreover, the percent of negative control (+Dex) in test [2] is 116% (inactive). The z-score is 2.06 in test [2]; -0.635 (inactive) in test [3]; 1.67 (inactive) in test [4]; -0.929 (inactive) in test [7] (setting [8]); -0.324 in test [7] (setting [9]). For the same compound, the EGFP object count in test [5] came to 3.5. Further, the EGFP/DsRed ratio in test [5] is 0.019 (inactive). In addition, in test [6], the fraction signal was -0.0025 (inactive).

As to `CCn1c(-c2nonc2N)nc2cncc(C(=O)N3CCNCC3)c21`, the liver cell % of control in test [1] was 101%. Further, the parasite % of control in test [1] was 140% (inactive). Moreover, the percent of negative control (+Dex) in test [2] is 111% (inactive). Moreover, the z-score in test [2] is 0.555; in test [3], -0.355 (inactive); in test [4], 0.864 (inactive); in test [7] (setting [8]), -0.623 (inactive); in test [7] (setting [9]), 0.0786. In test [5], the EGFP object count was 8. Besides, the EGFP/DsRed ratio in test [5] was 0.129 (inactive). Moreover, the fraction signal in test [6] was -0.005 (inactive).

Compound `O=S1CCN(Cc2ccc(-c3ccc4ncnc(Nc5ccc(OCc6ccccc6)c(Cl)c5)c4c3)o2)CC1` gave a liver cell % of control in test [1] of 98.4%. For the same compound, the parasite % of control in test [1] is 108% (inactive). Further, the percent of negative control (+Dex) in test [2] is 77% (inactive). Besides, the z-score was -0.87 in test [2]; 0.67 (inactive) in test [3]; 1.11 (inactive) in test [4]; 1.05 (inactive) in test [7] (setting [8]); -0.081 in test [7] (setting [9]). Also, the EGFP object count in test [5] is 5. Moreover, the EGFP/DsRed ratio in test [5] is 0.0559 (inactive). Also, the fraction signal in test [6] is -0.0035 (inactive).

With `O=S(=O)(CCOCc1ccc(-c2ccc3ncnc(Nc4ccc(OCc5cccc(F)c5)c(Cl)c4)c3c2)o1)c1ccccc1`, the liver cell % of control in test [1] came to 105%. Besides, the parasite % of control in test [1] is 111% (inactive). For the same compound, the percent of negative control (+Dex) in test [2] is 78% (inactive). For the same compound, the z-score was -1.27 in test [2]; -1.41 (inactive) in test [3]; -0.482 (inactive) in test [4]; -0.647 (inactive) in test [7] (setting [8]); -0.248 in test [7] (setting [9]). For the same compound, the EGFP object count in test [5] was determined as 2. The EGFP/DsRed ratio in test [5] was 0.0356 (inactive). In test [6], the fraction signal was -0.003 (inactive).

As to `O=C(NCC1CC1)c1ccc(-c2cccc(C(=O)NC3CC3)c2)cc1`, the liver cell % of control in test [1] is 164%. In test [1], the parasite % of control was 130% (inactive). Moreover, the percent of negative control (+Dex) in test [2] is 91.5% (inactive). Further, the z-score was 1.28 in test [2]; -0.465 (inactive) in test [3]; 1.36 (inactive) in test [4]; -0.117 (inactive) in test [7] (setting [8]); -0.418 in test [7] (setting [9]). Also, the EGFP object count in test [5] came to 4.5. Moreover, the EGFP/DsRed ratio in test [5] is 0.0862 (inactive). In addition, the fraction signal in test [6] was 0 (inactive).

In the case of `Cc1nc(-c2ccccc2)n2nc(NCCCN3CCOCC3)ncc12`, the liver cell % of control in test [1] worked out at 97.3%. Also, in test [1], the parasite % of control was 149% (inactive). Besides, the percent of negative control (+Dex) in test [2] was 102% (inactive). Moreover, the z-score in test [2] is 1.35; in test [3] it was -0.095 (inactive); in test [4] it was -1.16 (inactive); in test [7] (setting [8]) it was -0.231 (inactive); in test [7] (setting [9]) it was -0.21. Also, the EGFP object count in test [5] was 4.5. Moreover, the EGFP/DsRed ratio in test [5] was 0.201 (inactive). The fraction signal in test [6] is -0.0105 (inactive).

Consider `CN(c1ccc(NC(=O)NCCN2CCOCC2)cc1)c1ccnc(Nc2ccc(CS(C)(=O)=O)cc2)n1`, for which the liver cell % of control in test [1] was 99.9%. Also, in test [1], the parasite % of control is 114% (inactive). In addition, in test [2], the percent of negative control (+Dex) is 94% (inactive). The z-score in test [2] is -0.155; in test [3], 0.89 (inactive); in test [4] it was 2.96 (inactive); in test [7] (setting [8]) it was -0.011 (inactive); in test [7] (setting [9]), -0.139. Also, the EGFP object count in test [5] was determined as 3. The EGFP/DsRed ratio in test [5] is 0.184 (inactive). The fraction signal in test [6] was -0.0035 (inactive).

Consider `Fc1ccc(Nc2nccc(-c3c(-c4ccc(C(F)(F)F)cc4)nn4ncccc34)n2)cc1F`, for which the liver cell % of control in test [1] came to 121%. Further, the parasite % of control in test [1] was 125% (inactive). Besides, the percent of negative control (+Dex) in test [2] was 94.5% (inactive). Further, the z-score was 0.25 in test [2]; 0.135 (inactive) in test [3]; -0.216 (inactive) in test [4]; -0.717 (inactive) in test [7] (setting [8]); -0.174 in test [7] (setting [9]). In addition, the EGFP object count in test [5] worked out at 5.5. For the same compound, in test [5], the EGFP/DsRed ratio was 0.0976 (inactive). In test [6], the fraction signal was 0.008 (inactive).

In the case of `NC(=O)c1sc(-n2cnc3cc(C(F)(F)F)ccc32)cc1OCc1ccccc1Br`, the liver cell % of control in test [1] was found to be 109%. The parasite % of control in test [1] is 113% (inactive). In test [2], the percent of negative control (+Dex) is 94.5% (inactive). The z-score is 0.595 in test [2]; 0.64 (inactive) in test [3]; -0.704 (inactive) in test [4]; 0.066 (inactive) in test [7] (setting [8]); -0.5 in test [7] (setting [9]). The EGFP object count in test [5] turned out to be 10.5. The EGFP/DsRed ratio in test [5] was 0.407 (inactive). In test [6], the fraction signal was -0.0005 (inactive).

In turn, `COc1cc(Nc2nccc(-c3cnn4ncccc34)n2)cc(OC)c1` gave a liver cell % of control in test [1] of 132%. Also, in test [1], the parasite % of control is 14.2% (inactive). The percent of negative control (+Dex) in test [2] was 29% (active). The z-score in test [2] is -7.79; in test [3], 0.5 (inactive); in test [4] it was -1.96 (inactive); in test [7] (setting [8]), 1.1 (inactive); in test [7] (setting [9]), 0.69. Moreover, the EGFP object count in test [5] was 2.5. Also, the EGFP/DsRed ratio in test [5] is 0.0482 (inactive). Further, the fraction signal in test [6] is -0.004 (inactive).

The compound `NCc1ccc(-n2c(-c3nonc3N)nc3cnccc32)cc1` showed a liver cell % of control in test [1] of 104%. For the same compound, the parasite % of control in test [1] was 162% (inactive). In addition, in test [2], the percent of negative control (+Dex) is 58% (inactive). Also, the z-score in test [2] was -3.59; in test [3], -0.655 (inactive); in test [4], -1.05 (inactive); in test [7] (setting [8]), -0.95 (inactive); in test [7] (setting [9]), -0.216. Moreover, the EGFP object count in test [5] is 1. The EGFP/DsRed ratio in test [5] was 0.0079 (inactive). Moreover, the fraction signal in test [6] is 0.003 (inactive).

For `CCN1CCC(C(=O)NC2NNC3NNC(c4cccc(F)c4F)CC32)CC1` (centres undefined), the liver cell % of control in test [1] stood at 73.6%. Besides, in test [1], the parasite % of control is 144% (inactive). Moreover, in test [2], the percent of negative control (+Dex) is 114% (inactive). In addition, the z-score is -0.315 in test [2]; -0.46 (inactive) in test [3]; 2.7 (inactive) in test [4]; -0.831 (inactive) in test [7] (setting [8]); -0.194 in test [7] (setting [9]). Further, the EGFP object count in test [5] was found to be 15. Also, in test [5], the EGFP/DsRed ratio was 0.326 (inactive). For the same compound, the fraction signal in test [6] was -0.002 (inactive).
